Screening results: PubChem BioAssay, Broad Institute
Shown are actives, neighbours in structure and some others; about 3% of the full set was active somewhere.
esBAF inh: blocks esBAF chromatin remodeling in mouse ES cells; Bmi1-luciferase knock-in reporter, 24 h; 100% = twice the neutral-well signal; reporter increase, % at 12.5 µM; 2% of 350,000 active; AID 602393; in the data active = activation above about 40%; inconclusive = no clear call, values can overlap the other calls;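 note: 0% = median of the plate's neutral control wells and 100% = double that signal; a rise in the Bmi1 reporter signal indicates esBAF inhibition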
Wnt act: activates Wnt/beta-catenin signaling in a reporter cell assay. 1.2% of 300,000 active. AID 743398. activator, plate reader. activation, % at 9.35 µM; in the data active = activation above about 30%, passing the limit was not always enough; inconclusive = no clear call, values can overlap the other calls;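 note: 0% = neutral control wells and 100% = positive control wells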
PfHsp90 yeast 2: growth inhibition of yeast expressing Plasmodium Hsp90; 0.32% of 310,000 active; S. cerevisiae expressing PfHsp90, BacTiter-Glo ATP, 48 h; yeast lacking PDR1 and PDR3 efflux regulators; inhibition, % at 9.4 µM;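 active = every replicate shows inhibition above about 80%, whatever the replicate mean, limit read from the data; inconclusive = mean inhibition reaches the set limit but some replicate falls short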;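 note: 0% = DMSO neutral controls and 100% = 20 µM radicicol positive controls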
Glyco luc inh: blocks N-linked glycosylation in D54 reporter cells; AID 588692; D54 ERlucT glycosylation luciferase reporter, 24 h; percent of 100 nM tunicamycin response; reporter increase, % at 12.5 µM; 0.23% of 360,000 active;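 active = mean luciferase reporter signal, scaled so untreated is 0 and the glycosylation-blocking control 100, at or above a set limit in every replicate; inconclusive = mean reaches the limit but not every replicate does; inactive = mean below the limit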;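 note: luciferase carries N-glycosylation sites so blocking glycosylation raises the light; 0% = median of neutral control wells and 100% = median of 100 nM tunicamycin wells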
Vif inh: HIV Vif inhibition. HEK293T cells, Vif self-association by quenched fluorescence, imaging, 24 h. inhibition, % at 7.49 µM. 0.35% of 340,000 active. AID 602346; in the data active = inhibition above about 50%, passing the limit was not always enough; inconclusive = no clear call, values can overlap the other calls; inactive = below about 31%
MITF act: increases MITF-driven TRPM1 promoter luciferase signal; SK-MEL-5 TRPM1-promoter luciferase, 24 h; % of positive control, neutral wells = 0; activation, % at 12.5 µM; 0.75% of 300,000 active; AID 588334;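 active = mean activation of at least 80% with every replicate also reaching 80%; inconclusive = mean reaches 80% but some replicate falls short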;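 note: 0% = neutral control wells and 100% = parthenolide positive control wells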
Active calls of the source: *; ? = inconclusive; . = no result shown.

SMILES	esBAF inh	Wnt act	PfHsp90 yeast 2	Glyco luc inh	Vif inh	MITF act
CCN(CC)c1nc(C=Cc2ccc(N(C)C)cc2)c2nccnc2n1	.	-0.5	.	-3.6	.	.
NC(=O)c1ccccc1NC(=O)/C=C/c1cccc(Cl)c1	75.8*	.	7.5	-1.9	13.3	.
Cc1cc(N/C=C/C(=O)c2cccc3ccccc23)no1	31.0	.	-6.4	1.1	.	7.3
COc1ccc(CNC(=O)Nc2cccs2)cc1OC	-6.1	.	-13.4	0.2	56.1*	-0.4
CC1(C)NC(=O)C(CCc2ccccc2)NC1=O (stereo not drawn)	-1.4	-2.0	.	0.6	4.8	.
Oc1c(Br)cc(Br)c2cccnc12	-3.7	1.9	107.0*	1.3	5.5	-18.1
CCn1c(NC(=O)c2ccccc2)nc2ccccc21	.	31.5*	21.7	3.9	-4.7	.
C=CCN(CC=C)CCOc1cc(C)ccc1[N+](=O)[O-]	.	0.2	-10.3	-2.7	12.0	0.8
C=CCN1C(=O)N(CC=C)c2cccc3cccc1c23	-9.2	2.8	2.0	1.0	2.5	7.4
CN(C)S(=O)(=O)c1cccc(NC(=O)c2cc3ccccc3o2)c1	50.3*	.	.	-0.1	-15.5	.
O=C(Nc1ccc(N2CCOCC2)c(F)c1)c1cccs1	23.2	?	14.5	-7.9	-12.2	110.1*
CCOC(=O)c1cnc2c(-c3ccc(Cl)cc3)c(C)nn2c1N	4.0	.	15.1	-0.6	8.4	19.0
CC(=O)Nc1ccc(S(=O)(=O)N2c3ccccc3C(C)=CC2(C)C)cc1	.	-7.2	.	11.7	80.8*	-31.2
CC(C)NC(=O)C1CCN(C2CCN(C(=O)c3ccc4cccc(F)c4n3)CC2)CC1	.	-1.8	5.7	-1.0	3.8	1.0
COCCNc1oc(-c2ccc(Cl)cc2)nc1C#N	.	43.1*	2.0	-0.5	-6.2	81.3*
O=C(CSCc1cccc(Br)c1)N=Nc1c(O)[nH]c2ccccc12	.	-0.3	.	2.3	1.4	.
Cc1ccc(C(=O)Nc2nc3ccc(S(C)(=O)=O)cc3s2)s1	24.2	.	.	-6.7	5.4	29.6
COc1ccc(S(=O)(=O)N2CCN(C(=O)COc3ccc(C)c(C)c3)CC2)cc1OC	.	-1.8	7.6	.	.	-6.1
O=C(Oc1ccccc1/C=C\C(=O)c1cc2ccccc2o1)c1ccccc1	.	53.1*	14.4	7.4	9.2	11.6
CO[C@@H]1CN(C)C(=O)c2cc(NC(=O)NC(C)C)ccc2OC[C@@H](C)N(C(=O)C2CCC2)C[C@H]1C	2.8	.	.	.	.	.
COc1cc(OC)cc(C(=O)Nc2ccccc2N2CCOCC2)c1	-3.3	.	.	3.6	-0.3	-1.7
COc1ccc(OCCNS(=O)(=O)c2ccccc2)cc1	6.5	0.2	8.8	-1.3	52.2*	-4.6
CCOC(=O)c1cnn2c(C)cc(-c3ccc(F)cc3)nc12	12.4	.	-7.1	-2.4	-8.6	90.6*
O=C(Nc1cc(F)ccc1F)N1CCCCN2[C@@H](CO)[C@@H](c3ccc(C4=CCCCC4)cc3)[C@@H]2C1	-3.4	.	.	.	.	.
COC(=O)c1ccc(/C=C/C(=O)c2ccc(OC)c(OC)c2)cc1	-4.3	.	24.7	62.4*	11.6	0.5
SMILES	esBAF inh	Wnt act	PfHsp90 yeast 2	Glyco luc inh	Vif inh	MITF act
CC(C)=C[C@@H]1C[C@H](C)[C@H]2CC[C@H](C)c3c(O[C@@H]4O[C@@H](C)[C@@H](O)[C@@H](O)[C@@H]4O)c(O)c(C)c1c32	1.2	.	104.9*	-0.4	13.8	0.7
C[C@@H]1CN([C@H](C)CO)C(=O)c2c(c3ccccc3n2C)-c2ccccc2CO[C@H]1CN(C)C(=O)Nc1ccc2c(c1)OCO2	80.8*	.	.	.	.	.
CCCc1ccc(OCc2nc(-c3ccc(NC(=O)c4cccs4)cc3)no2)cc1	.	0.9	-15.1	-2.3	2.1	94.0*
O=C(N/N=C/c1c(O)ccc2ccccc12)c1cccc(C(F)(F)F)c1	.	.	90.6*	-8.9	2.8	-70.9
O=C(Nc1ccc(NC(=O)c2ccco2)c(Cl)c1)c1ccccc1	.	6.6	6.0	1.8	0.8	?
Cc1ccc(S(=O)(=O)N2CCN(C(=O)C3CCCO3)CC2)cc1C (stereo not drawn)	.	0.5	17.8	1.5	.	2.2
CCSc1nc2ccccc2n1CC(=O)OC	-7.7	0.5	8.5	-1.1	-1.8	-0.5
O=C1/C(=C/N(C(=O)c2ccco2)c2ccc(Br)cc2)Sc2ccccc21	48.4*	.	14.2	-8.4	-10.3	37.6
O=C(Nc1nccs1)c1ccccn1	.	8.3	7.6	-1.7	6.3	51.0
Cc1cnc(NC(=O)CCc2ccccc2)s1	17.8	10.4	-2.8	14.9	0.0	39.4
Oc1ccc(Nc2nc3ccccc3nc2Nc2ccc(O)cc2)cc1	12.1	.	-9.3	50.4*	9.0	.
O=Cc1s/c(=N\S(=O)(=O)c2ccccc2)n(CCCCl)c1Cl	.	-22.0	26.3	-11.7	57.2*	-96.1
COc1cc([N+](=O)[O-])ccc1N=Nc1c(N)[nH]n(-c2ccccc2)c1=O	.	-1.6	-7.5	1.6	-3.2	5.0
O=C(Nc1ccccc1)Nc1ccc(F)cc1F	.	48.4*	-10.8	-0.8	7.7	72.2
Fc1ccccc1NC(=S)NCCc1ccccc1	48.7*	-1.5	3.3	-1.6	4.1	.
CC(C)c1ccc(-c2csc(NC(=O)c3cccs3)c2C(=O)O)cc1	51.7*	11.7	29.8	0.1	2.3	6.3
CCCCOC(=O)c1ccc(O)cc1	-11.8	-1.2	-10.2	0.6	-2.1	24.4
COc1ccc(CN(C(=O)c2cc3ccccc3oc2=O)C2CCS(=O)(=O)C2)cc1 (stereo not drawn)	.	21.8	-9.9	1.3	-12.6	.
CC(=O)Nc1ccc(S(=O)(=O)Nc2cccc(-c3cn4c(n3)SCC4)c2)cc1	.	-1.5	-9.7	1.1	-6.9	7.6
COc1ncnc2sc(-c3ccccc3)cc12	50.1*	.	-15.8	-3.8	.	73.6
CCCn1cnc2cc(NCc3ccccc3O)ccc21	57.0*	8.2	-18.0	-3.8	-8.7	29.8
CC12CN3CC(=O)N4CC5(C)CN(CC(C)(C4)C5=O)C(=O)CN(C1)CC(C)(C3)C2=O	3.9	.	-4.6	2.9	.	14.6
O=C(NC1=NCCS1)c1ccc(C(F)(F)F)cc1	52.8*	6.7	1.7	-2.3	4.1	87.2*
COc1c2ccoc2nc2c(OC)c(OC[C@@H](O)C(C)(C)O)ccc12	7.9	-1.5	10.5	2.3	56.8*	2.0
Clc1ccsc1-c1ccc2ccccc2n1	49.2*	38.9*	-5.7	-2.0	-3.9	51.2
SMILES	esBAF inh	Wnt act	PfHsp90 yeast 2	Glyco luc inh	Vif inh	MITF act
Cc1cc2ncc(-c3ccc(Cl)cc3)c(N)n2n1	62.0*	12.5	8.8	-2.8	5.7	?
O=C(N/N=C/c1c[nH]c2ccccc12)c1sc2ccccc2c1Cl	59.7*	.	.	-2.7	-1.1	38.3
Cc1c(C(=O)NCc2ccccn2)oc2ccc(S(=O)(=O)N3CCOCC3)cc12	-3.4	-0.7	.	-1.4	86.4*	.
Cc1ccc(Nc2nc(N)nc(CSc3nnc(-c4ccncc4)o3)n2)cc1	7.0	-2.4	-13.9	1.0	83.0*	15.4
CC1(C)Cc2cccc(OCC(=O)Nc3ccc(S(N)(=O)=O)cc3)c2O1	-0.3	-4.9	-19.4	-1.9	-14.9	-10.7
CCC(Oc1ccccc1)C(=O)Nc1nc2ccccc2[nH]1 (stereo not drawn)	52.9*	6.6	1.4	-1.3	3.8	41.2
